The source made the active and inactive calls.
Legend:
[1] = system: Human papillomavirus type 1a protein E7 (residues 44-93); assay: small molecules binding HPV E7 44-93 – biochemical, small-molecule microarray, residues 44-93, 635 nm fluorescence, primary screen (AID 1108); conditions: fluorescence 635 nm, higher = more signal;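 further: E7 fragment applied at 1 µg/mL in TBST for 1 h at 4 C; score combines spot fluorescence with its signal to noise ratio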
[2] = hepatitis C replication reporter changes, two-sided – Huh7 cells, luciferase reporter, HCV replication inhibitor project, primary screen (AID 1109); conditions: Huh7 HCV replicon luciferase reporter, 48 h; higher = more signal;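 further: huh7 hepatoma cells harbouring a luciferase neomycin HCV replicon reporter; luciferase luminescence as measure of HCV replicon replication; test concentration not given here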
[3] = biological target: Left-right determination factor 2 (Homo sapiens) (UniProt O00292); assay: small molecules binding LEFTY2 protein – biochemical, small-molecule microarray, 635 nm fluorescence scan, primary screen (AID 1110); conditions: higher = more signal
Sequence of Left-right determination factor 2 (Homo sapiens) (O00292 whole entry, looked up): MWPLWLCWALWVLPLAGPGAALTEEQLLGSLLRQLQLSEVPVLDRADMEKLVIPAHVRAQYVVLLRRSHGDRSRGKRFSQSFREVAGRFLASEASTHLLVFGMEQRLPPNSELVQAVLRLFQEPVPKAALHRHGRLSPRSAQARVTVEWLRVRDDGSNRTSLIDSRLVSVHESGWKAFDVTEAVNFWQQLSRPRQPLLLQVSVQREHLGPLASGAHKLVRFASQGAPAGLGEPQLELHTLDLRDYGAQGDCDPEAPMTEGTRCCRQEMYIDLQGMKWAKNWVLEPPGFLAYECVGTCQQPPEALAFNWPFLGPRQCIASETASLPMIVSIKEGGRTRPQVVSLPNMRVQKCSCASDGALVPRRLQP

[4] = biological target: Calmodulin-1 (Homo sapiens) (UniProt P0DP23); assay: small molecules binding calmodulin-1 with EGTA – biochemical, small-molecule microarray, Cy5-labelled CALM1, profiling panel (AID 1111); conditions: Cy5-CALM1 binding fluorescence, higher = more signal;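 further: labelled calmodulin applied in Tris saline Tween buffer holding calcium plus EGTA and DTT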
[5] = biological target: Calmodulin-1 (Homo sapiens) (UniProt P0DP23); assay: small molecules binding Ca-loaded calmodulin-1 – biochemical, small-molecule microarray, Cy5-labelled CALM1, plus calcium, artefact control for SMM control-protein annotation, profiling panel (AID 1112); conditions: Cy5-CALM1 binding fluorescence, higher = more signal;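 further: score merges spot fluorescence with signal to noise from triplicate slides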
[6] = probe aWnt5a binding to arrayed compounds – biochemical, biotinylated probe, 635/667 nm fluorescence, primary screen (AID 1113); conditions: small-molecule microarray, higher = more signal;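 further: score merges 667 nm fluorescence intensity with signal-to-noise per printed feature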
[7] = probe aShh binding to arrayed compounds – biochemical, biotinylated probe, 635/667 nm fluorescence, primary screen (AID 1114); conditions: small-molecule microarray, higher = more signal;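 further: probe is biotin-labelled aShh protein from a stem cell growth factor screen; measures binding of labelled protein to compounds printed on the slide; score merges feature fluorescence at 667 nm with signal-to-noise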
[8] = probe aNog binding to arrayed compounds – biochemical, biotinylated probe, 635/667 nm fluorescence, primary screen (AID 1115); conditions: small-molecule microarray, higher = more signal;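 further: probe is biotinylated aNog protein used at 0.15 µg/mL for 1 h at 4 C; z-score combines 667 nm fluorescence of each spot with its signal to noise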
[9] = biological target: Torsin-1A-interacting protein 1 (Homo sapiens) (UniProt Q5JTV8); assay: compound microarray binding of lysate hLAP1 – cell lysate, small-molecule microarray, COS7 lysate, 635/667 nm fluorescence, primary screen (AID 1116); conditions: 635 nm fluorescence, higher = more signal
Sequence of Torsin-1A-interacting protein 1 (Homo sapiens) (Q5JTV8 whole entry, looked up): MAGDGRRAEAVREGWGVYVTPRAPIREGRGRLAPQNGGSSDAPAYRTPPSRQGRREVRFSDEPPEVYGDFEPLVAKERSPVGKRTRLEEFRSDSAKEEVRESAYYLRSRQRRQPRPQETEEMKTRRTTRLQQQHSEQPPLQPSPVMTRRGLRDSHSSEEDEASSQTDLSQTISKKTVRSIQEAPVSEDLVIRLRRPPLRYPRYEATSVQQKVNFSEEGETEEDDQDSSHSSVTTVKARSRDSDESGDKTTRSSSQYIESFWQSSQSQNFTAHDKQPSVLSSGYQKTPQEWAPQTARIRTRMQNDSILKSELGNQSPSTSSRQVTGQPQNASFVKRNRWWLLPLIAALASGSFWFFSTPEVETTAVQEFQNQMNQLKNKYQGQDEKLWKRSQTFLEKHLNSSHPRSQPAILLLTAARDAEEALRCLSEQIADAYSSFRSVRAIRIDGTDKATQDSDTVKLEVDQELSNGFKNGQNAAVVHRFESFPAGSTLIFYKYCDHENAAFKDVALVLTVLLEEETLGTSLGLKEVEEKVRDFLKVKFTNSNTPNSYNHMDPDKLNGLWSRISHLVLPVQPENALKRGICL

[10] = biological target: Alpha-bungarotoxin (Bungarus multicinctus) (UniProt P60615); assay: compounds binding labelled alpha-BTX control protein – biochemical, small-molecule microarray, Alexa647 label, 635/667 nm fluorescence, artefact control for SMM control protein annotation, profiling panel (AID 1117); conditions: alpha-BTX-A647 binding fluorescence, higher = more signal
Sequence of Alpha-bungarotoxin (Bungarus multicinctus) (P60615 whole entry, looked up): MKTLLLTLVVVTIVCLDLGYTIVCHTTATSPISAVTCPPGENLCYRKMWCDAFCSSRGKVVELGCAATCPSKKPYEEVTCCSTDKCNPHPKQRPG

[11] = biological target: Albumin (Bos taurus) (UniProt P02769); assay: compounds binding labelled BSA control protein – biochemical, small-molecule microarray, Alexa647 label, 635/667 nm fluorescence, artefact control for SMM control protein annotation, profiling panel (AID 1118); conditions: BSA-A647 binding, fluorescence 635 nm, higher = more signal;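 further: score merges 667 nm emission intensity and signal-to-noise per printed compound spot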
Sequence of Albumin (Bos taurus) (P02769 whole entry, looked up): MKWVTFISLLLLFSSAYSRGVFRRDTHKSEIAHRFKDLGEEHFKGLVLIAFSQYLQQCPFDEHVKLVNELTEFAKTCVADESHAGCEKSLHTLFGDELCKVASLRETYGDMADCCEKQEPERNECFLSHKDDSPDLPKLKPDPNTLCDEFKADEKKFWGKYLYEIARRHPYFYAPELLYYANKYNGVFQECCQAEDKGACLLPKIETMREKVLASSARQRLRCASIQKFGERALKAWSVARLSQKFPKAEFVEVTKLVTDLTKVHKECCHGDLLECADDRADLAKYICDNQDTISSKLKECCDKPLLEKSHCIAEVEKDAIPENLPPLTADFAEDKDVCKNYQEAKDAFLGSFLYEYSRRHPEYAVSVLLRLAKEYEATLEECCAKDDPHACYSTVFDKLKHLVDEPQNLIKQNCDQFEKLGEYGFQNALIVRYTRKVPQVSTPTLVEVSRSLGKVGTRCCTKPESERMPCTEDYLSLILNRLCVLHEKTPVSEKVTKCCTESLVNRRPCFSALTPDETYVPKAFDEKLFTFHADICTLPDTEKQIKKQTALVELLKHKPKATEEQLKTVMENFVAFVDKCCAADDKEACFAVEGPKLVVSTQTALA

[12] = probe aXIP binding to arrayed compounds – biochemical, NeuroSMM set, 635/667 nm fluorescence, primary screen (AID 1119); conditions: small-molecule microarray, higher = more signal, called active from +8 up or from −8 down;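 further: probe is the protein aXip251-270 applied at 1 µg/mL to compound-printed slides; binding of probe to printed compounds measured as 667 nm fluorescence plus signal to noise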
[13] = probe aNOTCH3 binding on compound microarray – biochemical, small-molecule microarray, 635/667 nm fluorescence, primary screen (AID 1120); conditions: higher = more signal;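 further: probe is a biotin-tagged antibody raised against NOTCH3 rather than NOTCH3 protein; score merges spot fluorescence near 667 nm with spot signal to noise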
[14] = probe aNOTCH2 binding on compound microarray – biochemical, small-molecule microarray, 635/667 nm fluorescence, primary screen (AID 1121); conditions: higher = more signal;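 further: score merges feature fluorescence read at 667 nm with its signal to noise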
[15] = biological target: Carbonic anhydrase 2 (Homo sapiens) (UniProt P00918); assay: compounds binding carbonic anhydrase 2 – biochemical, small-molecule microarray, Alexa647-labelled CAII, profiling panel (AID 1122); conditions: CAII-A647 binding fluorescence, higher = more signal
[16] = COS7 lysate on small-molecule microarray, probe aHis, 635 nm (AID 1123); conditions: COS7 cell lysate, fluorescence, higher = more signal;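 further: z-score combines 667nm fluorescence intensity with signal-to-noise per printed compound spot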
[17] = probe aLAP1 signal on lysate-treated microarray – cell lysate, small-molecule microarray, COS7 lysate, primary screen (AID 1124); conditions: probe aLAP1, fluorescence, higher = more signal;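 further: lysate comes from COS7 cells expressing LAP1 and is applied at 0.3 µg/mL; score merges spot fluorescence near 667 nm with signal-to-noise over triplicate slides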
[18] = system: Sam68 (KHDRBS1); assay: compounds binding KHDRBS1 protein – biochemical, small-molecule microarray, 635 nm fluorescence, primary screen (AID 1125); conditions: higher = more signal;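 further: score merges 667 nm channel intensity with signal to noise over triplicate slides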
[19] = system: Chordin-like protein 2 (CHRDL2); assay: compounds binding chordin-like 2 – biochemical, small-molecule microarray, 635 nm fluorescence, primary screen (AID 1126); conditions: fluorescence 635 nm, higher = more signal;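 further: printed compound slides probed with Chrdl2 protein at 4 µg/mL for 1 h at 4 C; score merges 667 nm emission intensity with signal to noise over three replicate slides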
[20] = biological target: Concanavalin-A (Canavalia ensiformis) (UniProt P02866); assay: compounds binding concanavalin A lectin – biochemical, small-molecule microarray, Alexa647 label, 635 nm, artefact control for SMM control protein annotation, primary screen (AID 1127); conditions: ConA-A647 binding fluorescence, higher = more signal;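 further: z combines 667 nm emission intensity with signal-to-noise across three replicate slides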
Sequence of Concanavalin-A (Canavalia ensiformis) (P02866 whole entry, looked up): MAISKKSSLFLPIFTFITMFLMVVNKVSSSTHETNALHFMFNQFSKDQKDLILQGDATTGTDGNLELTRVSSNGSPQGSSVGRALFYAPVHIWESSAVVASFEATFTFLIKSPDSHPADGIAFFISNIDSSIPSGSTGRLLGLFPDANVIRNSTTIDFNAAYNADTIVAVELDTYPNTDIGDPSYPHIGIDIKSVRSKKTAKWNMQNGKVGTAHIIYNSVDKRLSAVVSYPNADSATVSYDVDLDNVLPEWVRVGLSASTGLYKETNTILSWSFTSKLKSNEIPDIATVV

| Compound | composite z-score [1] | z-score [2] | composite z-score [3] | composite z-score [4] | composite z-score [5] | composite z-score [6] | composite z-score [7] | composite z-score [8] | composite z-score [9] | composite z-score [10] | composite z-score [11] | composite Z-score [12] | composite z-score [13] | composite z-score [14] | composite z-score [15] | composite z-score [16] | composite z-score [17] | composite z-score [18] | composite z-score [19] | composite z-score [20] |
| --- | --- | --- | --- | --- | --- | --- | --- | --- | --- | --- | --- | --- | --- | --- | --- | --- | --- | --- | --- | --- |
| C=CCC(OC(C)=O)[C@@H]1[C@@H](N(Cc2cccc3ccccc23)C(=O)c2ccc(-c3ccccc3)cc2)c2cc(OCCCO)ccc2N1C(=O)c1ccc(-c2ccccc2)cc1 (stereo not given in full) | 0.635 | -0.681 | 0.385 | 0.603 | 1.16 | -0.0819 | 0.0899 | 0.355 | 0.35 | 0.439 | -0.0811 | -0.646 (inactive) | -0.0647 | -0.0294 | 0.255 | 0.384 | 0.205 | -0.225 | -0.046 | -0.441 |
| COc1ccc([Si](C)(C)[C@@H]2[C@@H](CCn3cc([C@H](O)c4ccccc4)nn3)O[C@]3(C(=O)N(Cc4cccc(N5C(=O)c6cccc7cccc5c67)c4)c4ccccc43)[C@H]2C)cc1 | 1.04 | -2.89 | -1.54 | 0.114 | 0.364 | -0.232 | -0.221 | 0.262 | -0.364 | 0.0544 | 0.371 | 0.0425 (inactive) | -0.157 | -0.155 | 0.405 | 0.992 | -0.64 | 0.173 | -1.09 | 0.234 |
| Cc1ccc(S[C@]2(C(=O)NCC(C)C)CC(=O)N(C3Cc4ccccc4C3)[C@@H]2c2ccc(CO)cc2I)cc1 | -0.117 | -1.33 | -1.2 | -0.257 | 0.27 | -0.125 | -0.368 | 0.0862 | 0.273 | -0.324 | -0.615 | -0.211 (inactive) | -0.323 | -0.188 | 0.398 | 0.554 | -0.221 | -0.383 | -1.65 | -0.762 |
| COC(=O)C(CC#Cc1ccc2c(c1)[C@]1(C(=O)N2)[C@H](c2ccc(OCCO)cc2)N2[C@H](c3ccccc3)[C@H](c3ccccc3)OC(=O)[C@H]2[C@@H]1C(=O)N1CCN(c2ncccn2)CC1)C(=O)OC | 0.233 | -1.49 | 1.28 | 1.48 | 0.43 | -0.0286 | 0.214 | -0.889 | 1.2 | 1.3 | 0.621 | 0.434 (inactive) | 0.176 | 0.0296 | 0.62 | 1.71 | 0.832 | 1.3 | 0.441 | 1.16 |
| CCOC(=O)C1=CC[C@@H](c2ccccc2)N(S(=O)(=O)c2ccc(C)cc2)[C@H]1C=Cc1ccccc1 | 0.261 | -1.83 | -0.481 | 0.401 | -0.401 | 0.127 | -0.13 | -0.5 | 0.381 | 0.621 | 0.725 | 0.206 (inactive) | 0.0372 | -0.0569 | 0.707 | 1.03 | 0.827 | 0.602 | -0.19 | 0.81 |
| Cc1ccc(S[C@]2(C(=O)NC(C)C)CC(=O)N(Cc3ccccc3Cl)[C@@H]2c2ccc(CO)cc2)cc1 | 0.949 | -1.81 | -1.76 | -0.142 | 0.214 | -0.154 | -0.0035 | -0.429 | 0.98 | 1.07 | 0.29 | 0.0728 (inactive) | -0.294 | -0.146 | 0.717 | 0.634 | 0.542 | -1.21 | -1.85 | -0.744 |
| C=C(/C(=C/C[C@H](OC(=O)c1ccncc1)c1ccccc1OCCO)c1cnc2ccccc2c1)C(C)C | 1.41 | -2.63 | 1.05 | 0.547 | -0.558 | 0.0374 | 0.172 | -0.0809 | 0.358 | 1.73 | 0.706 | 0.0746 (inactive) | 0.145 | -0.126 | 0.566 | 0.443 | 0.0737 | 1.31 | 1.18 | 1.19 |
| COC(=O)C(CC#Cc1ccc2c(c1)[C@]1(C(=O)N2)[C@H](C(=O)Nc2nc3ccccc3s2)[C@H]2C(=O)O[C@H](c3ccccc3)[C@H](c3ccccc3)N2[C@@H]1c1ccc(OCCO)cc1)C(=O)OC | 1.39 | -1.85 | 0.768 | 1.52 | 0.326 | 0.189 | 0.427 | 1 | 2.02 | 1.62 | 0.942 | 0.0898 (inactive) | 0.178 | -0.0209 | 0.553 | 2.29 | 1.04 | 1.3 | 0.517 | 1.12 |
| COC(=O)[C@@]1(Cc2ccc(F)cc2)[C@H]2c3cc(C(=O)N4CCCC4)n(C)c3C[C@H]2CN1C(=O)c1ccccc1 | -0.919 | -1.4 | -0.917 | 2.5 | 1.11 | 0.122 | 0.0044 | 1.39 | 2.84 | 0.121 | 0.942 | 0.929 (inactive) | 0.49 | 0.295 | 0.76 | 3.32 | 1.01 | 1.31 | -1.04 | 0.683 |
| COCCOC(=O)N1C(=O)[C@@]2(c3cc(C#CC4(O)CCCCCC4)ccc31)[C@H](C(=O)N1CCN(c3ncccn3)CC1)[C@H]1C(=O)O[C@H](c3ccccc3)[C@H](c3ccccc3)N1[C@@H]2c1ccccc1OCCO | 1.37 | -2.22 | 1.2 | 0.348 | 0.0618 | -0.184 | 0.116 | -0.263 | 0.334 | 0.684 | -0.22 | 0.572 (inactive) | 0.22 | -0.0826 | 0.384 | 0.506 | -0.176 | 1.26 | 0.902 | 1.13 |
